14-3-3 Bad PPI: disrupts binding of bovine 14-3-3 zeta to phospho-Bad peptide; P63103; TR-FRET 14-3-3zeta/Dy647-pBad peptide displacement, 1 h; inhibition, % at 21.7 µM; 220,000 tested, 0.71% active;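 active means inhibition above about 70%, limit read from the data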;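 further: 0% = full 14-3-3 plus peptide FRET controls and 100% = background without 14-3-3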
TNF necrop inh: blocks TNF-alpha induced death of Jurkat FADD-/- cells. Jurkat FADD-/- TNF necroptosis rescue, ATP luminescence, 24 h; 0 = TNF only, 100 = no-TNF cells. activation (protection from cell death), % at 10 µM. 220,000 tested, 0.068% active. AID 463075;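 active means activation, meaning protection from cell death, of at least 50% relative to plate controls; inactive means activation below 50%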;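 further: necroptosis triggered by 40 ng/mL TNF-alpha added together with compound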
m-calpain inh: calpain II (pig) inhibition; purified calpain II, fluorogenic peptide substrate, 30 min; inhibition, % at 16 µM; 220,000 tested, 0.37% active;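 active means inhibition above about 50%, limit read from the data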
ROMK mod: modulators of human ROMK potassium channel. P48048. Tet-inducible ROMK, thallium flux fluorescence; actives lie on both sides. B-score at 10 µM. 130,000 tested, 2% active. AID 1918;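 active means signal ratio slope over the read window, or its plate-corrected B-score, at least 3 SD from the plate mean, either direction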;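 further: B-score of the F/F0 ratio slope over 7 to 12 s after thallium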
Target sequence (P48048 whole entry, looked up): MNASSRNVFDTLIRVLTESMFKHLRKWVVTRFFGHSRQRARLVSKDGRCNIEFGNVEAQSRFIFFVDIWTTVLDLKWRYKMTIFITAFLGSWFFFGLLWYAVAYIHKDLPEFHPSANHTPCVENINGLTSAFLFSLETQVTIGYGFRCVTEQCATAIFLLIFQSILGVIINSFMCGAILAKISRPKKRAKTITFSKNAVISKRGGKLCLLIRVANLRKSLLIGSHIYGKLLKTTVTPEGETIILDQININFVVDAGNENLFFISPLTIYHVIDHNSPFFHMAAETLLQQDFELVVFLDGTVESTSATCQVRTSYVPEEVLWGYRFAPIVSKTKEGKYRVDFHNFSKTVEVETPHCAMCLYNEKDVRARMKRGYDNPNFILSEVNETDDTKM
Efa HMGR inh: E. faecalis class II HMG-CoA reductase inhibition; inhibition, % at 10 µM; purified E. faecalis HMGR, NADPH absorbance 340 nm kinetic; 190,000 tested, 0.41% active; AID 1066;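 active means inhibition above a set limit, the median over all tested compounds plus 3 SD, cut at about 9.5% in these data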;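 further: enzyme runs in reverse so mevalonate oxidation gives rising NADPH absorbance; 0% = complete reaction with DMSO and 100% = background rate lacking mevalonate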
L929 necroptosis: L929 zVAD cell death inhibition | L929 zVAD necroptosis rescue, ATP luminescence, 24 h; with zVAD 60 µM | viability rescue, % at 10 µM | AID 1377 | 220,000 tested, 0.38% active;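 active means activation, scaled between plate controls, above about 75%, limit read from the data; inactive means activation under that limit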;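 further: 0% = zVAD with DMSO and 100% = DMSO alone without zVAD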
The depositor's hits bear a star; i = inactive; x = no result shown; [ ] = dose if it differs, or a comment. This is a sample that favours compounds with a hit; in the whole collection about 3% have one here.

SMILES	14-3-3 Bad PPI	TNF necrop inh	m-calpain inh	ROMK mod	Efa HMGR inh	L929 necroptosis
COc1ccccc1NC(=O)/C(=C/c1cccs1)NC(=O)c1ccco1	-2	5	55*	x	x	1
CCOC(=O)/C(C#N)=C/c1ccc(OC)c(OC)c1	19	0	0	0.13	-1	1
CCCCCC(C)NC(=O)c1ccoc1C (centres undefined)	2	-1	-6	-0.56	11*	0
COc1ccc(NC(=O)C2CCCN(S(=O)(=O)c3cccc4cccnc34)C2)c(OC)c1 (centres undefined)	-5	-3	124*	x	1	1
Cn1ncc(C(=O)Nc2ccc(Cl)cc2)c1C(F)(F)F	-12	-1	-21	x	x	1
COc1ccc(-n2cnc3cc(NCc4cccs4)ccc32)cc1	-17	-5	31	-0.49	4	73
CC(=O)c1ccc(NC(=O)/C(=C\c2cccs2)NC(=O)c2ccco2)cc1	88*	0	-18	0.22	-12	3
CCOC(=O)N1CCC(N2CCCC(C(=O)c3ccccc3OC)C2)CC1 (centres undefined)	0	1	-15	-0.8	0	0
COC(=O)C1=C(N)OC2=C(C(=O)CC(C)(C)C2)C1c1ccccc1OCC#N (centres undefined)	-17	0	-8	-0.081	-3	0
CCN(CC)CCOc1cc2c(nn1)Oc1ccccc1N2C	83*	0	i	-0.35	-6	0
O=C(/C=C/Nc1ccc(Cc2ccc(N/C=C/C(=O)C(F)(F)F)cc2)cc1)C(F)(F)F	7	-2	-14	x	-4	2
S=c1[nH]c(-c2ccc(Cl)cc2)cs1	-12	0	-23	17*	6	0
Nc1nc2ccccc2n1CCOc1ccccc1Cl	9	1	-8	-3.9*	-3	1
Cc1[nH]c2ccccc2c1CCN(Cc1cccnc1)C(=S)Nc1cccc(F)c1	-10	1	61*	0.084	6	-1
Cc1cccc(Nc2ncnc3ccccc23)c1	73*	-1	0	-0.65	-3	1
CN(C)CC/C=C1/c2cc(F)ccc2CSc2ccc(F)cc21	3	0	-6	-3.2	-1	0
COc1ccc(N/N=C(/C#N)S(=O)(=O)C(C)(C)C)cc1	-24	1	23	-1.9	0	1
O=C(NCC1CCCO1)C(c1cccs1)N(Cc1cccs1)C(=O)Cn1nnc(-c2cccs2)n1 (centres undefined)	10	-3	-8	-1.8	16*	-1
O=C(NNC1CC(=O)N(c2ccc(F)cc2)C1=O)c1cccnc1 (centres undefined)	1	3	-34	-1	x	0
Clc1ccccc1-c1nnc2sc(-c3cccs3)nn12	11	1	52*	-0.5	-9	1
COc1ccc(C2=Nn3c(nnc3-c3ccco3)SC2)cc1	20	-10	51*	0.57	0	-1
Cc1cc(C)n(CC(O)COc2ccccc2)n1 (centres undefined)	3	0	-1	x	3	1
CCOC(=O)C1CCCN(Cc2cccs2)C1 (centres undefined)	71*	3	-21	-0.0079	0	2
CCn1c(COc2ccc(Cl)cc2)nnc1SC1CCc2ccccc2C1=O (centres undefined)	-6	2	52*	-0.63	0	0
Cc1nnc(SCc2ccccc2Cl)n1CC1CCCO1 (centres undefined)	9	-3	0	0.084	16*	0
SMILES	14-3-3 Bad PPI	TNF necrop inh	m-calpain inh	ROMK mod	Efa HMGR inh	L929 necroptosis
Cc1cc2cc(CNC(=S)NC3CCCCC3)ccc2[nH]1	-11	0	87*	-0.039	0	-1
Oc1ccc(/C=N/NC(=S)Nc2cccnc2)cc1O	84*[fluorescence artefact?]	2	-3	0.44	3	1
CN1CCN(Cc2cccc(Oc3ccccc3)c2)CC1	70*	1	21	-0.0098	-4	0
COc1cccc(C(=O)N2CCN(Cc3ccccc3C(F)(F)F)CC2)c1	74*	1	13	x	-1	1
COc1ccccc1C(C#N)N1N=C(C)CC1(C)C (centres undefined)	5	-1	1	0.39	3	0
O=C(C[n+]1cccc(/C=N/O)c1)N1CCCc2ccccc21	-13	0	-6	-1.1	-1	3
CCc1ccc(N(C(=O)c2csnn2)C(C(=O)NCc2ccccc2)c2ccco2)cc1 (centres undefined)	95*[fluorescence artefact?]	0	36	x	-3	0
CC1CCN(S(=O)C23CC4CC(CC(C4)C2)C3)CC1 (centres undefined)	7	-1	56*	0.31	-4	1
Cc1ccc(CNC(=O)c2oc3ccc(S(=O)(=O)N4CCOCC4)cc3c2C)cc1	13	-10	57*	-0.86	-9	0
c1ccc(CN2C3=NCCN3c3ccccc32)cc1	7	0	-6	-0.21	0	-1
C(=N\Nc1ccccc1)/c1ccc(N2CCOCC2)cc1	88*[fluorescence artefact?]	-4	-28	0.01	-9	0
N#C/C(=C\Nc1ccc2cn[nH]c2c1)c1nc(-c2ccc(Cl)cc2)cs1	91*	1	-66	-1.4	-7	8
NC(=S)N/N=C1/CCSc2ccc3ccccc3c21	-2	-7	38	-3.2*	-5	-1
CCOC(=O)C[n+]1c(C)sc2ccc(OC)cc21	80*	-5	9	0.0071	-8	0
C(#CCN1CCOCC1)COC(c1ccccc1)c1ccccc1	72*	-2	22	x	-3	0
CCCc1[nH]nc2c1C(c1ccc(OC)c(CSC3=NCCS3)c1)C(C#N)=C(N)O2 (centres undefined)	8	-5	-21	-3.1*	-4	0
Cc1ccc(NCc2cccnc2)cc1	71*	-1	-37	0.97	-8	0
Cc1nc2ccccc2c(C)c1C(=O)c1ccccc1	25	1	28	-0.79	-1	1
C=CCn1c(=S)[nH]c2scc(-c3cccs3)c2c1=O	-12	-1	-4	3.5*	-1	1
CCC(=O)Nc1ccc2c(c1)nc1n2CCN(C2CCCCC2)C1	-16	2	-248	0.73	1	16
N#Cc1c(SCC(N)=O)nc2c(c1-c1ccc(OCc3ccccc3)cc1)CCCC2	x	-4	x	0.65	x	0
CCC(CC)C(=O)NCCCN1CCOCC1	-3	1	11	0.29	-3	x
O=C(O)CC(Cc1ccc(Cl)cc1)C(=O)Nc1ccc([N+](=O)[O-])cc1 (centres undefined)	11	0	69*	0.68	-2	0
COc1cccc(Nc2nc(-c3sc(NC(=O)c4ccccc4)nc3C)cs2)c1	52	-18	-34	1.2	-4	2

Source: PubChem
